L3MBTL1 inh – qHTS Assay for the Inhibitors of L3MBTL1 | actives 0.66% (n = 230,000) | AlphaScreen L3MBTL1–H3K9me1 peptide binding | Potency, µM (doses to about 57.1 µM), inactives show top-dose activity, negative = inhibition, actives largely listed as inhibitors; also: potency is read from the fitted curve at half-maximal effect; % is scaled to controls: 0 for no effect and ±100 for the full control effect; nearly all actives have a fitted effect of over 60% in size
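Displacement of a biotinylated histone H3(1-15) peptide monomethylated at Lys9 (75 nM) from L3MBTL1 (50 nM) was measured by AlphaScreen after a 30 min room-temperature compound incubation; cefsulodin titration served as intraplate control.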
Pol eta inh – qHTS for Inhibitors of Polymerase Eta. AID 588591, 2011. DNA polymerase eta (Homo sapiens), Q9Y253. recombinant Pol eta, fluorescent DNA replication assay. Potency, µM (highest dose often 114 µM), for the others: at the highest dose activity change, negative = inhibition, most hits filed as inhibitors. actives 1.2% (n = 390,000); also: potency is read from the fitted curve at half-maximal effect; % is scaled to controls: 0 for no effect and ±100 for the full control effect
Target sequence (Q9Y253 whole entry, looked up): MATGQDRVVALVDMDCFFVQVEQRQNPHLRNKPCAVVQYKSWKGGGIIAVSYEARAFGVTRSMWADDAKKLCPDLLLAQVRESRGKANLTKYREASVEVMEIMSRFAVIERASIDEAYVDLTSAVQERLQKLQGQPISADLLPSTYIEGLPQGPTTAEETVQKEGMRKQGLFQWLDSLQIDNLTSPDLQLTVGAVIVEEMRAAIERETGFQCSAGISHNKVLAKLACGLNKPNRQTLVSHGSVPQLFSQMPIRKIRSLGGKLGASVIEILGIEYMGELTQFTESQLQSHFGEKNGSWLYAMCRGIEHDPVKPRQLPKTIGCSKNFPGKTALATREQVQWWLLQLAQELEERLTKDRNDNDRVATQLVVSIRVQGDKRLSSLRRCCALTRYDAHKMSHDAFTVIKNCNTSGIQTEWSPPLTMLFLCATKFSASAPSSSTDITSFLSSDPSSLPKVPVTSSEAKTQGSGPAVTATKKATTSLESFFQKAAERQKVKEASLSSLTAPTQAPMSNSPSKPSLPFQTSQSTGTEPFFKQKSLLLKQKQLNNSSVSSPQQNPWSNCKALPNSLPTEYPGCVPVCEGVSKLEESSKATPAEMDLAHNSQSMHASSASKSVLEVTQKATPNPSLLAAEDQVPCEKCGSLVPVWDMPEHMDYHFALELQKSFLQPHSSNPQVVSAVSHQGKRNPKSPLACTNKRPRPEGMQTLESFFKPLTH
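Fluorescent replication assay: 50 nM final substrate added after a 15 min room-temperature compound preincubation with 10 nM enzyme. Signal taken at 0 min and again at 10 min.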
WRN inhibitor – qHTS for Inhibitors of WRN Helicase | Bifunctional 3'-5' exonuclease/ATP-dependent helicase WRN (Homo sapiens), Q14191 | WRN helicase unwinding, fluorescent forked duplex, kinetic | Potency, µM (series often up to 114 µM), without a hit: top-dose activity change, negative = inhibition, actives largely listed as inhibitors | actives 0.46% (n = 360,000); also: potency is read from the fitted curve at half-maximal effect; % is scaled to controls: 0 for no effect and ±100 for the full control effect; nearly all actives have a fitted effect of over 55% in size
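Fluorescence dequenching readout, ex 525 nm/em 598 nm, kinetic mode: forked duplex DNA (100 nM final) with adjacent fluorophore and quencher unwound by WRN (20 nM final) with 2 mM ATP. Compound preincubation 15 min, room temperature.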
POLI inh – qHTS for Inhibitors of Polymerase Iota | Potency, µM (doses to about 115 µM), for the others: top-dose activity, negative = inhibition, hits mostly inhibitors | AID 588590, 2011 | Pol iota fluorescent replication assay, 10 min | DNA polymerase iota (Homo sapiens), Q9UNA4 | actives 1% (n = 390,000); also: potency is read from the fitted curve at half-maximal effect
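Pol iota at 10 nM preincubated 15 min with compounds at room temperature; reaction started with fluorescent substrate, 50 nM final. Fluorescence read kinetically at 0 and 10 min; buffer-only wells as negative control.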
Pol beta inh – qHTS Assay for Inhibitors of DNA Polymerase Beta; P06746; Potency, µM (highest dose often 114 µM), for the others: at the top dose activity change, negative = inhibition, usual class: inhibitors; Pol beta primer extension/strand displacement, fluorescence kinetic; AID 485314, 2010; actives 1.3% (n = 340,000); also: potency is read from the fitted curve at half-maximal effect; % is scaled to controls: 0 for no effect and ±100 for the full control effect
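Enzyme-only controls used 10 nM Pol beta; buffer lacking enzyme served as negative control. Compound preincubated 15 min, then 50 nM substrate added; 0 and 10 min reads at room temperature.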
POLK inh – qHTS for Inhibitors of Polymerase Kappa. Potency, µM (top dose mostly 107 µM), without a hit: at the highest dose activity, negative = inhibition, most hits filed as inhibitors. actives 0.53% (n = 400,000). AID 588579, 2011. DNA polymerase kappa (Homo sapiens), Q9UBT6. purified Pol kappa, fluorescent DNA synthesis assay, 10 min; also: potency is read from the fitted curve at half-maximal effect; % is scaled to controls: 0 for no effect and ±100 for the full control effect
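Readout: fluorescence, taken kinetically at 0 and 10 min. Conditions: 10 nM Pol kappa, 15 min RT compound preincubation, 50 nM substrate final. Controls: enzyme-free buffer wells.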
BAZ2B inh – qHTS Assay for Inhibitors of BAZ2B: Hit Validation; AlphaScreen BAZ2B / biotin-H3K14Ac peptide displacement; AID 588809, 2011; shares compounds with POLK inh; Potency, µM, most hits filed as inhibitors; actives 100% (n = 25); calls by dose curve
AlphaScreen ctr – qHTS Assay for Inhibitors of BAZ2B: Hit Validation in AlphaScreen Counterscreen; AlphaScreen biotin-His6 peptide bead counterscreen, signal decrease; Potency, µM (doses to about 57.1 µM), without a hit: top-dose activity change, negative = inhibition, most hits filed as inhibitors; 25 tested, under 10 active; AID 588859, 2011; shares compounds with POLK inh;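 active = clear concentration-dependent signal drop in the bead assay lacking the target, so a primary-screen artifact; inconclusive = weak, partial or single-dose response; inactive = no response, so a real primary hit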
TbPGK inh – qHTS for inhibitors of Phosphogylcerate Kinase: Hit Validation Screen; shares compounds with POLK inh; TbPGK coupled GAPDH assay, Kinase-Glo luminescence; Potency, µM (highest dose often 57.5 µM), for inactives: at the top dose activity change, negative = inhibition, usual class: inhibitors; actives 79% (n = 500); AID 686980, 2013; also: potency is read from the fitted curve at half-maximal effect; % is scaled to controls: 0 for no effect and ±100 for the full control effect; nearly all actives have a fitted effect of over 65% in size
Pol iota confirm – qHTS for Inhibitors of Polymerase Iota: Confirmatory Assay for Cherry-picked Compounds. AID 720496, 2013. actives 77% (n = 1,500). Pol iota primer extension, TAMRA/BHQ fluorescence. Potency, µM, most hits filed as inhibitors. shares compounds with POLK inh; also: potency is read from the fitted curve at half-maximal effect
Numbers without * were called inactive; ? = inconclusive; / = not tested or not shown; [ ] = remark or other dose. This is a sample that favours compounds with a hit; in the whole collection about 2.5% have one here. Unless noted, calls follow the shape of the dose curve; as a rule, active = well fitted curve in the direction sought with a large enough effect; inconclusive = small, poorly fitted or top-dose-only effect, or another doubt; inactive = no such curve, though single readings can be large; an effect the other way counts as inactive or inconclusive.

SMILES	L3MBTL1 inh	Pol eta inh	WRN inhibitor	POLI inh	Pol beta inh	POLK inh	others
O=C1NC(=S)N(c2ccc(F)cc2)C(=O)/C1=C\c1ccoc1	/	1µM*	?	?	2.2µM*	1µM*	TbPGK inh=0.23µM*
CCOC(=O)CCCc1sc(N)nc1-c1[nH]c(=O)[nH]c1C	-91%	?	?	?	1%	?	BAZ2B inh=10*;AlphaScreen ctr=?
CCOC(=O)c1c(N)n(CCCOC(=O)c2ccco2)c2nc3ccccc3nc12	/	-4%	-8%	?	0%	-16%
COc1ccc(/C=C2\C(=O)NC(=S)N(C)C2=O)cc1C	1%	2.8µM*	20µM*	?	30%	50µM*	TbPGK inh=4.1µM*
CCN1C[C@@]2(OC(=O)c3ccccc3NC(C)=O)CCC(OC)[C@@]34C5CC6C(OC)C[C@@](O)(C(CC23)[C@@H]14)C5(O)C6OC (stereo partly drawn)	/	/	/	/	/	-6%[60.1 µM]
COCCNC(=O)c1c(NC(=O)c2ccc(Br)o2)n(Cc2ccccc2)c2nc3ccccc3nc12	-26%	-19%	-19%	?	-2%	-10%
CCOC(=O)c1ccc(N=Cc2c(O)n(-c3ccc(OC)cc3)c(=S)[nH]c2=O)cc1	14%	?	?	-1%	-5%	-25%	Pol iota confirm=3.8*
COCCN(Cc1cc2cc3c(cc2nc1Cl)OCO3)C(=O)c1ccc(C)cc1	28µM*	-12%	-1%	-8%	9%	-3%	BAZ2B inh=11*;AlphaScreen ctr=?
COc1cc(C(=O)OC2C[C@H]3CC[C@@H](C2)N3)ccc1O (stereo partly drawn)	/	1%	4%	?	1%	-7%
CSc1ncc(/C=C2/C(=O)NC(=O)N(C)C2=O)cn1	-1%	1%	?	13%	0%	-6%
CCC(C)N1C(=O)/C(=C\c2ccc(N3CCCCCC3)cc2)C(=O)NC1=S (stereo not drawn)	-7%	6%	?	87%	-23%	-13%
C/C(=N\NC(=O)c1ccccc1O)c1c(O)n(Cc2ccccc2)c(=O)[nH]c1=O	16%	-25%	-19%	-10%	21%	-5%
COc1cc2c(ccc3c4cc(OC)c(OC)cc4c[n+](C)c23)cc1O	/	?	?	?	/	32µM*	Pol iota confirm=19*
Cc1nc(N2CCCCC2)c2ccsc2n1	/	-3%	8%	-9%	-7%	-4%	BAZ2B inh=10*;AlphaScreen ctr=?
Cc1cc(N2CCOCC2)ccc1/C=C1\C(=O)NC(=O)N(c2ccccc2)C1=O	0%	-7%	-6%	-20%	-18%	-5%

Screening data (PubChem BioAssay)
